Consider 18 molecules from PubChem BioAssay AID624331 (National Center for Advancing Translational Sciences (NCATS), 2012).

The structures appear in SMILES notation. Inconclusive results are not listed. A number with no mark means an inactive call. The source made the active and inactive calls. The call rests on the fitted dose curve; in most records, active means well fitted activation curve with a large enough effect; inconclusive means small, poorly fitted or top-dose-only effect; inactive means no such curve, though single readings can be large or run the other way.
Potency means the concentration at half of the fitted maximal effect.

The nature of the assay: qHTS assay for re-activators of p53 using a Luc reporter: Hit Validation with no p53 Expressed. On activity change, positive = activation: 0% is about no effect. Particulars: p53-null cells, luciferase reporter counter-screen; series mostly up to 46.1 µM; activity change, positive = activation: at the top concentration. An outline of the steps:
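Without p53 expression, cells (1000/well, Opti-MEM + 10% FBS) were exposed 24 h at 37 deg C to compounds in a 1:5 series from 10 mM stock (top 46.1 µM in well). Luminescent signal read 10 min after Amplite addition; actives flag unspecific activation.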
For orientation: qHTS replaces the single test concentration by a dilution series.
For `Clc1ccc(OCc2nc(-c3ccccn3)n[nH]2)cc1`, the “activity change, positive = activation” value is 7.13%. Take `COc1ccc2oc(-c3cccc(NC(=O)CSc4ccc(Cl)cc4)c3)nc2c1`: the “activity change, positive = activation” value was 46.1%.

With `O=C(COC(=O)c1ccc(-c2nnc(-c3ccccc3)o2)cc1)c1ccccc1`, the Potency is 146 nM (active). For `N/C(=N\c1nc2ccccc2o1)NC(=O)c1ccc(F)cc1`, the “activity change, positive = activation” value is 63.9%. Turning to `O=C(Oc1ccccc1/C=C\C(=O)c1cc2ccccc2o1)c1cccc(F)c1`, the “activity change, positive = activation” value is 4.1%.

As to `O=S(=O)(N/N=C/c1ccccc1OCc1ccc(Cl)cc1)c1ccccc1`, the “activity change, positive = activation” value was -19.1%.

Take `N#C/C(=C/c1cccnc1)c1ccccc1`: the “activity change, positive = activation” value was -42.3%. As to `COc1ccc(CCC(=O)NC(C)C2CCCO2)cc1` (stereo not drawn), the “activity change, positive = activation” value was -46.1%.

As for `CCCC(=O)NC(c1cccs1)c1cc([N+](=O)[O-])c2cccnc2c1O` (stereo not drawn), the “activity change, positive = activation” value is -22.1%.

With `COc1ccc(CNc2nc(-c3ccccc3)nn2C(=O)c2ccc([N+](=O)[O-])cc2)cc1`, the “activity change, positive = activation” value is 5.34%.

As to `CS(=O)(=O)n1nc(-c2ccccc2)nc1NCc1ccco1`, the “activity change, positive = activation” value is 6.95%. Consider `O=C(COC(=O)CNC(=O)c1ccc([N+](=O)[O-])o1)Nc1ncc(C(F)(F)F)cc1Cl`, for which the “activity change, positive = activation” value was 95.4%. The same measure, in the same setting: next, `Cc1cc(C(=O)Cn2nnc3ccccc3c2=O)c(C)n1Cc1cccs1`: 9.81%; `Cc1cccnc1NC(=O)/C=C/c1ccc2c(c1)OCO2`: 66.3%. In the case of `Nc1nc2ccc(N3CCOCC3)cc2s1`, the “activity change, positive = activation” value was -16.9%. For the molecule `Cc1cccc(/C(N)=N/OC(=O)c2ccc3c(c2)OCO3)c1`, the “activity change, positive = activation” value was 57.1%. Still for that read-out and setting: the value for `Cc1cccc(-n2nc([N+](=O)[O-])c(=NC3CCN(Cc4ccccc4)CC3)n2O)c1` was -29.7%; that for `O=C(Nc1ccc(Cl)cc1Cl)c1ccc2c(c1)OCCO2` was 28.2%.
